Our source for the outcome and AC50 values is PubChem BioAssay (EPA / NIEHS).

Results filed as inconclusive are left out. Active and inactive are the calls of the source. The calls were made as follows: active = hit-call score of the fitted dose curve at least 0.9, where 1 is the maximum; inconclusive = response in the unintended direction; inactive = score below 0.9.

For assay [1], the target named is human Peroxisome Proliferator-activated Receptor alpha (PPARa), PPARA (gene 5465) (UniProt Q07869). Description: ATG_PPARa_TRANS: Attagene TRANS-FACTORIAL HepG2 Assay for human Peroxisome Proliferator-activated Receptor alpha (PPARa) (AID 2283001).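 As to AC50: potency for gain of reporter signal over DMSO so agonist or activator.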 Summed up:
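Gain-of-signal endpoint: reporter mRNA induction relative to DMSO, detected by fluorescent RT-PCR and capillary electrophoresis. HepG2 cells transiently carried GAL4-UAS-driven reporter units plus NR-Gal4 fusion; exposure lasted 24 h.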

Assay [2] concerns the target human Peroxisome Proliferator-activated Receptor delta (PPARd), PPARD (gene 5467) (UniProt Q03181). Description: ATG_PPARd_TRANS: Attagene TRANS-FACTORIAL HepG2 Assay for human Peroxisome Proliferator-activated Receptor delta (PPARd) (AID 2283002). In a few lines:
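Measured quantity: GAL4-UAS reporter transcript induction in HepG2 after 24 h chemical dosing, with NR-Gal4 chimeras supplied by transient transfection. Detection by RT-PCR and capillary electrophoresis; upward fit against DMSO.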

The target in assay [3] is human Retinoic Acid Receptor beta (RARb), RARB (gene 5915) (UniProt P10826). Description: ATG_RARb_TRANS: Attagene TRANS-FACTORIAL HepG2 Assay for human Retinoic Acid Receptor beta (AID 2283004). In a few lines: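 HepG2 cells were transiently transfected with GAL4-UAS reporter units that report activity of exogenous chimeric NR-Gal4 proteins, then exposed to compound for 24 h. Reporter mRNA was quantified by RT-PCR with capillary electrophoresis fluorescence, as gain of signal over DMSO.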

Assay [4] concerns the target Nuclear receptor subfamily 1 group I member 2 (Homo sapiens) (UniProt O75469). Description: ATG_PXR_TRANS: Attagene TRANS-FACTORIAL HepG2 Assay for human Pregnane X Receptor (PXR) (AID 2283008). Summed up: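 Measures mRNA induction of a GAL4-UAS-driven reporter in human HepG2 cells transiently expressing PXR fused to Gal4, following 24 h treatment. DMSO served as negative control and baseline.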

Assay [5] addresses Retinoic acid receptor alpha (Homo sapiens) (UniProt P10276). Description: ATG_RARa_TRANS: Attagene TRANS-FACTORIAL HepG2 Assay for human Retinoic Acid Receptor alpha (RARa) (AID 2283005).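 As to AC50: potency for increased reporter signal meaning RARa activation over DMSO.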 In a few lines:
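HepG2 cells transiently transfected with multiple reporter units expressing chimeric RARα-GAL4 fusion, with GAL4-UAS-driven reporters. After 24 h compound exposure, reporter mRNA induction quantified by RT-PCR and capillary electrophoresis with fluorescent labeling; gain-of-signal fitted relative to DMSO control.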

For assay [6], the target named is Peroxisome proliferator-activated receptor gamma (Homo sapiens) (UniProt P37231). Description: ATG_PPARg_TRANS: Attagene TRANS-FACTORIAL HepG2 Assay for human Peroxisome Proliferator-activated Receptor-gamma (PPARg) (AID 2283007). In a few lines:
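Endpoint reflects upward reporter mRNA change versus DMSO controls. Setup: transiently transfected HepG2, GAL4-UAS reporters driven by chimeric NR-Gal4, 24 h incubation, RT-PCR with capillary electrophoresis read-out.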

For assay [7], the target named is human Retinoic Acid Receptor gamma (RARg), RARG (gene 5916) (UniProt P13631). The experiment in a line: ATG_RARg_TRANS: Attagene TRANS-FACTORIAL HepG2 Assay for human Retinoic Acid Receptor gamma (RARg) (AID 2283009). In a few lines: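 Transient transfection of HepG2 with multi-reporter constructs, then 24 h chemical treatment. Total RNA isolated, reverse-transcribed, PCR-amplified, fluorescently labelled and resolved by capillary electrophoresis; activity scored as mRNA induction versus DMSO.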
Sequence of human Retinoic Acid Receptor gamma (RARg), RARG (gene 5916) (P13631 whole entry, looked up): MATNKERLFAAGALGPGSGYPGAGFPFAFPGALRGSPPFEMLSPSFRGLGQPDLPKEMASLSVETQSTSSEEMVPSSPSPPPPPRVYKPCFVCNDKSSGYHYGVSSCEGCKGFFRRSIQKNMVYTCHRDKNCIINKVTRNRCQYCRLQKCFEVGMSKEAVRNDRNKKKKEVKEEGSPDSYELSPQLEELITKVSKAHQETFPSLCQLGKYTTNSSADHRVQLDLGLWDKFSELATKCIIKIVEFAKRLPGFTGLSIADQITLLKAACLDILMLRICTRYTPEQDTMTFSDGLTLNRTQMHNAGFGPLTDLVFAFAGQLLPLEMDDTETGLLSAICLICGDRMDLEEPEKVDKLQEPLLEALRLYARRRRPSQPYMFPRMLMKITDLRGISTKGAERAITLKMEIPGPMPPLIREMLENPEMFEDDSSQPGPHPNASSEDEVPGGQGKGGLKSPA

Sequence of human Peroxisome Proliferator-activated Receptor alpha (PPARa), PPARA (gene 5465) (Q07869 whole entry, looked up, the tested form may be a part): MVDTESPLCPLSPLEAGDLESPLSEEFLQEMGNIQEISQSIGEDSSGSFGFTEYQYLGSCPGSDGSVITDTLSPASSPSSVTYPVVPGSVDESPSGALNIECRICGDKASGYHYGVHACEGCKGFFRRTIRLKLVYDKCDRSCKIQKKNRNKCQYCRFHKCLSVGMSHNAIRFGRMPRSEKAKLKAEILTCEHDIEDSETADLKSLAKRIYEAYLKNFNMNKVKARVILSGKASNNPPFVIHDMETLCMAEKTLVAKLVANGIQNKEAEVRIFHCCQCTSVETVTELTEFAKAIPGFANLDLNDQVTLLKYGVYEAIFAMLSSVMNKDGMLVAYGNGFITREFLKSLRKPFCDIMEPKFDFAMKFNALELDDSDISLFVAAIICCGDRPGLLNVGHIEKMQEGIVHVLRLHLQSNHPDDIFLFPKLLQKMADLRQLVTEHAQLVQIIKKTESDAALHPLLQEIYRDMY
Sequence of Retinoic acid receptor alpha (Homo sapiens) (P10276 whole entry, looked up, the tested form may be a part): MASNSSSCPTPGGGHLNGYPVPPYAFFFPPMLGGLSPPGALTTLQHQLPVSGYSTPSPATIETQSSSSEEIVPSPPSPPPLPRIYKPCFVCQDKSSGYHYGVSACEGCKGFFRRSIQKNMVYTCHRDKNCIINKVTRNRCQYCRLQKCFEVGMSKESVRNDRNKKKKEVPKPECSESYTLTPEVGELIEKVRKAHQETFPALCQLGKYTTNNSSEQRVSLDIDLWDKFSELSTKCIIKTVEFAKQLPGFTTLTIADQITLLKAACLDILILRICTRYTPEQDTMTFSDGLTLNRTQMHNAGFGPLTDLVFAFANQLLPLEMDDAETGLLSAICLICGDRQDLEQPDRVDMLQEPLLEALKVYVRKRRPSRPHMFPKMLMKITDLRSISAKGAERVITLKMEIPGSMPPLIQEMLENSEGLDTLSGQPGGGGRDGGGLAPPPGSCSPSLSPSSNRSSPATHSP
Sequence of Nuclear receptor subfamily 1 group I member 2 (Homo sapiens) (O75469 whole entry, looked up, the tested form may be a part): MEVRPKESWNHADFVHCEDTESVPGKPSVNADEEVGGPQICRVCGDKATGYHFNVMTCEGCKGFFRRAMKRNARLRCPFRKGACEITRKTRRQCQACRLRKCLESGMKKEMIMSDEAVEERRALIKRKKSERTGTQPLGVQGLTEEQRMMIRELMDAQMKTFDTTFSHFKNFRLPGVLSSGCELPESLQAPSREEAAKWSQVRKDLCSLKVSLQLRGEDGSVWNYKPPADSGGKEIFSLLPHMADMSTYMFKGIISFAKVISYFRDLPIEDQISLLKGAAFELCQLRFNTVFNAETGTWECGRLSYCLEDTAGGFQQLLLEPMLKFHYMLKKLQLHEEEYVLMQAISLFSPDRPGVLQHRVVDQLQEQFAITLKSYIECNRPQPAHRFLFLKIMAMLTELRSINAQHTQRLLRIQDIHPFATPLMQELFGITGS
Sequence of human Retinoic Acid Receptor beta (RARb), RARB (gene 5915) (P10826 whole entry, looked up, the tested form may be a part): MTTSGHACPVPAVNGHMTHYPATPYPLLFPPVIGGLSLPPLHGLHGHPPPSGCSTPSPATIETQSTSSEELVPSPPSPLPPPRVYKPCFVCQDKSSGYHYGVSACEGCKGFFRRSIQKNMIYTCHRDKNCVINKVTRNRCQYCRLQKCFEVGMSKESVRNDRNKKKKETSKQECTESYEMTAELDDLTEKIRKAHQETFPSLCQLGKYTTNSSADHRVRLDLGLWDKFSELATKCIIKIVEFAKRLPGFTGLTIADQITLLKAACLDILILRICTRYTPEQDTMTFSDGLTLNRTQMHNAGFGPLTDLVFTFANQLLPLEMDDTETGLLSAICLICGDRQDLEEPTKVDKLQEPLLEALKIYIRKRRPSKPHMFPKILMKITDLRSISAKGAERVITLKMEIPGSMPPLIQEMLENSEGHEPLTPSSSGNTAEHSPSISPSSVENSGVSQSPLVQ
Sequence of Peroxisome proliferator-activated receptor gamma (Homo sapiens) (P37231 whole entry, looked up, the tested form may be a part): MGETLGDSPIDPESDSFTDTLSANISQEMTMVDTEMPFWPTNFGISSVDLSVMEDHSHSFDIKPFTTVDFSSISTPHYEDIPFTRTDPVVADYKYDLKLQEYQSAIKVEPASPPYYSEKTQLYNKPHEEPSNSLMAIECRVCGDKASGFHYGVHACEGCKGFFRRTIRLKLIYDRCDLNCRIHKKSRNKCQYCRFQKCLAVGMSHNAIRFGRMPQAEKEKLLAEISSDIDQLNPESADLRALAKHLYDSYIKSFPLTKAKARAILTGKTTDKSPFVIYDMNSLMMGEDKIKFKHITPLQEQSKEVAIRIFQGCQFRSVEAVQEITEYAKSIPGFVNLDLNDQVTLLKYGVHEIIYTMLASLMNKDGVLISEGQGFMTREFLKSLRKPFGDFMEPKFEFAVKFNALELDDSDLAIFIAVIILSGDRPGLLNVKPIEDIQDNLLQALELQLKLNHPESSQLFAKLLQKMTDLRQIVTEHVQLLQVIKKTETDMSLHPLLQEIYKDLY
Sequence of human Peroxisome Proliferator-activated Receptor delta (PPARd), PPARD (gene 5467) (Q03181 whole entry, looked up, the tested form may be a part): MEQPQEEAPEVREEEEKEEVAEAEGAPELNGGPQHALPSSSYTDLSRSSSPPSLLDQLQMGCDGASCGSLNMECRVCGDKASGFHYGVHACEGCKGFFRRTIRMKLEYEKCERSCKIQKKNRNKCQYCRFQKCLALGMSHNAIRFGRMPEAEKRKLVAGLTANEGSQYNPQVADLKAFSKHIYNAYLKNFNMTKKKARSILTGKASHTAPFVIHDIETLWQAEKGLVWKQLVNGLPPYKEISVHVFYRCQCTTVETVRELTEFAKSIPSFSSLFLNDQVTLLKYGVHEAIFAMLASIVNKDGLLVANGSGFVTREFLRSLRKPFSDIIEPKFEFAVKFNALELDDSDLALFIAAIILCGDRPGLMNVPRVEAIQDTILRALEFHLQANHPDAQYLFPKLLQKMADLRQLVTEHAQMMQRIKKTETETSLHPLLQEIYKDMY

In the case of `F[Si-2](F)(F)(F)(F)F`, the compound was called inactive in assay [1], in assay [2], in assay [3] and in assay [4].

For the compound `CC(=O)C=O`, the result in assay [1], in assay [5] and in assay [4] was inactive.

In the case of `CCC(Cc1c(I)cc(I)c(N)c1I)C(=O)O` (stereo not given), the half-maximal activity concentration (AC50) was 35.9 µM (active) in assay [1] and 29.5 µM (active) in assay [6]. The compound was classed as inactive in assay [2] and in assay [4].

As to `CN1CN(C)CN(C)C1`, the compound was classed as inactive in assay [1], in assay [3], in assay [5], in assay [6] and in assay [7].

For the compound `CC1CCCCC1`, the compound was called inactive in assay [1], in assay [5], in assay [6] and in assay [7].

For the compound `CCCCCCCC/C=C\CCCCCCCC(=O)N(C)CC(=O)O`, the AC50 in assay [1] is 2.02 µM (active); in assay [6], 5.36 µM (active). In addition, the compound was classed as inactive in assay [3], in assay [5], in assay [4] and in assay [7].

In the case of `CC(O)C#CC(C)O` (stereo not given), the outcome in assay [1], in assay [2], in assay [3], in assay [5] and in assay [7] was inactive. Also, the AC50 in assay [6] was 41.1 µM (active).

On to `CCC(=O)OC(C)c1ccccc1` (stereo not given), for which the outcome in assay [1], in assay [2], in assay [5], in assay [6] and in assay [7] was inactive.

With `Cc1cc(=O)[nH]c(C(C)C)n1`, the compound was called inactive in assay [1], in assay [2], in assay [4] and in assay [7].

Take `C[Si](C)O[Si](C)C`: the call in assay [1], in assay [2], in assay [3] and in assay [7] was inactive.

Take `CCCCCCCCCCCC(=O)Cl`: the outcome in assay [1] and in assay [7] was inactive. Also, the half-maximal activity concentration (AC50) was 125 µM (active) in assay [2] and 72.9 µM (active) in assay [6].

Regarding `O=C(Cl)c1ccc(Cl)cc1Cl`, the outcome in assay [1], in assay [5], in assay [6] and in assay [7] was inactive.

As to `Cc1ccc([N+](=O)[O-])c(C)c1`, the compound was called inactive in assay [1], in assay [2], in assay [6] and in assay [4].

For the compound `O=C1c2ccccc2C(=O)c2c(Cl)cccc21`, the compound was classed as inactive in assay [1], in assay [5], in assay [6] and in assay [7]. The half-maximal activity concentration (AC50) in assay [4] is 2.73 µM (active).

For the compound `CCn1c2ccccc2c2ccccc21`, the call in assay [1], in assay [3], in assay [5], in assay [6] and in assay [7] was inactive. Moreover, the AC50 in assay [4] was 10.3 µM (active).

Take `CSc1ccc(Cl)cc1`: the call in assay [1], in assay [2] and in assay [4] was inactive.

As for `CCC/C=C/CO`, the result in assay [1], in assay [5], in assay [6] and in assay [4] was inactive.

`CN(N=O)C(=O)N[C@@H]1[C@@H](O)[C@H](O)[C@@H](CO)O[C@@H]1O`: the outcome in assay [1], in assay [2], in assay [4] and in assay [7] was inactive.

For the compound `Cc1ccc2c(c1)OCC(=O)CO2`, the result in assay [1], in assay [2] and in assay [6] was inactive.

Turning to `CCCCCCCCn1sc(Cl)c(Cl)c1=O`, the outcome in assay [1], in assay [2] and in assay [4] was inactive. In addition, the concentration at half-maximal activity (AC50) in assay [6] is 11.1 µM (active).

Consider `CCCCOC(=O)C(C)O` (stereo not given), for which the outcome in assay [1], in assay [2], in assay [3], in assay [6] and in assay [7] was inactive.

`Nc1cccnc1N`: the outcome in assay [1], in assay [3], in assay [6] and in assay [7] was inactive. Moreover, in assay [5], the concentration at half-maximal activity (AC50) was 70.8 µM (active).

In the case of `CC(C)Nc1ccc(NC(C)C)c2c1C(=O)c1ccccc1C2=O`, the compound was called inactive in assay [1], in assay [3], in assay [6] and in assay [7]. For the same compound, the AC50 in assay [4] was 0.16 µM (active).

Regarding `Oc1ccc(C2(c3ccc(O)c(C4CCCCC4)c3)CCCCC2)cc1C1CCCCC1`, the call in assay [1], in assay [5] and in assay [7] was inactive. Further, the AC50 in assay [6] is 2.92 µM (active); in assay [4] it was 0.977 µM (active).

As to `COC(=O)c1ccc(C=O)cc1`, the compound was classed as inactive in assay [1] and in assay [6].

On to `CCCCCCCC/C=C\CCCCCCCC(=O)OCC(O)CO` (stereo not given), for which the concentration at half-maximal activity (AC50) in assay [1] was 27.7 µM (active); in assay [6], 27.3 µM (active).

On to `O=c1[nH]cccc1O`, for which the call in assay [3], in assay [5], in assay [6] and in assay [7] was inactive.

On to `OCCCc1cccnc1`, for which the compound was called inactive in assay [2], in assay [5], in assay [6], in assay [4] and in assay [7].

`CCCCOC(=O)[C@H](C)O`: the compound was classed as inactive in assay [2], in assay [5] and in assay [6].

In the case of `CC(=O)CCC(C)C`, the result in assay [5], in assay [4] and in assay [7] was inactive.

As to `Cc1ccc(O)cn1`, the outcome in assay [2], in assay [6] and in assay [4] was inactive.

In the case of `CCOCN(C(=O)CS(=O)(=O)O)c1c(C)cccc1CC`, the result in assay [3], in assay [6], in assay [4] and in assay [7] was inactive.

For `CCCCCCCCCCCCCC[P+](CCCC)(CCCC)CCCC`, the outcome in assay [1], in assay [6] and in assay [4] was inactive.

`CCC(C)CO` (stereo not given): the result in assay [1], in assay [6], in assay [4] and in assay [7] was inactive.

In the case of `OCCCCl`, the outcome in assay [3] and in assay [5] was inactive.

Regarding `O=S(=O)(O)c1ccc(Cl)cc1`, the result in assay [2] and in assay [6] was inactive.

With `CCN=c1cc2oc3cc(NCC)c(C)cc3c(-c3ccccc3C(=O)OCC)c-2cc1C`, the compound was called inactive in assay [3] and in assay [6].
